According to PubChem BioAssay (NCI):
Compounds without any hit were thinned out: in the full panel of roughly 79,000, 15% have a hit. Unmarked numbers belong to inactive results. Active and inactive are the calls of the source. Cut-off read from the data, not from the text of the source: active = growth inhibition above about 70%; inactive = the rest.

Experiments:
[1] = NCI Yeast Anticancer Drug Screen. Data for the rad52 strain (AID 147);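 note: 0% = growth of vehicle-treated control cultures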; conditions: S. cerevisiae rad52 mutant growth inhibition, hits give high values
Summary of the method: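 Screen used a yeast mutant impaired in DNA repair. After compound exposure, growth was measured. Values reflect inhibition compared with vehicle-treated cells.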

[2] = NCI Yeast Anticancer Drug Screen. Data for the wt1 strain (AID 149);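 note: 0% = growth of vehicle-treated wt1 cultures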; conditions: S. cerevisiae wt1 strain (SPY 50644) growth inhibition, hits give high values
Summary of the method: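 Readout: yeast growth inhibition, normalised to vehicle controls, in the wt1 strain exposed to test compounds.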

[3] = NCI Yeast Anticancer Drug Screen. Data for the rad50EPP+ strain (AID 151);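 note: 0% = growth of vehicle-treated control cultures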; conditions: S. cerevisiae rad50 mutant strain, hits give high values
Summary of the method: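 Exposing the rad50EPP+ strain to each compound, growth was compared with vehicle-only cultures to give inhibition.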

[4] = NCI Yeast Anticancer Drug Screen. Data for the mgt1 strain (AID 153); conditions: S. cerevisiae mgt1 mutant growth inhibition, hits give high values
Summary of the method: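 Genetically defined yeast (mgt1) treated with compound; inhibition of growth expressed against vehicle-treated controls.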

[5] = NCI Yeast Anticancer Drug Screen. Data for the rad50 strain (AID 155);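 note: 0% = growth of vehicle-only cultures of the same strain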; conditions: S. cerevisiae rad50 strain growth inhibition, hits give high values
Summary of the method: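 Compounds were tested on a yeast strain with an engineered DNA damage repair alteration; the reported value is growth inhibition normalised to vehicle treatment.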

[6] = NCI Yeast Anticancer Drug Screen. Data for the mec2-1 strain (AID 157); conditions: S. cerevisiae mec2-1 strain, hits give high values
Summary of the method: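 Readout is yeast growth inhibition, normalised to vehicle-treated controls, in the mec2-1 strain exposed to compound.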

[7] = NCI Yeast Anticancer Drug Screen. Data for the rad14 strain (AID 159);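 note: 0% = growth of vehicle-treated control cultures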; conditions: S. cerevisiae rad14 strain growth inhibition, hits give high values
Summary of the method: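 Compound-treated yeast with a defined DNA-repair lesion; growth inhibition normalised to vehicle-treated cultures.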

[8] = NCI Yeast Anticancer Drug Screen. Data for the sgs1 mgt1 strain (AID 161);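 note: 0% = growth of cultures given vehicle only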; conditions: S. cerevisiae sgs1 mgt1 strain, hits give high values
Summary of the method: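 Growth of a repair-deficient yeast mutant was monitored after compound treatment and expressed as inhibition relative to vehicle-treated cultures.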

[9] = NCI Yeast Anticancer Drug Screen. Data for the cln2 rad14 strain (AID 165);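 note: 0% = growth equal to vehicle treated cultures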; conditions: S. cerevisiae cln2 rad14 strain, hits give high values
Summary of the method: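 Relative to vehicle controls, growth inhibition of compound-treated cln2 rad14 yeast was recorded.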

[10] = NCI Yeast Anticancer Drug Screen. Data for the bub3 strain (AID 167); conditions: S. cerevisiae bub3 mutant strain, hits give high values
Summary of the method: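 Growth of a checkpoint-deficient yeast mutant is measured after compound exposure. Values represent inhibition relative to vehicle.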

[11] = NCI Yeast Anticancer Drug Screen. Data for the wt2 strain (AID 169);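 note: 0% = growth of vehicle-treated yeast cultures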; conditions: S. cerevisiae wt2 strain growth inhibition, hits give high values
Summary of the method: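 Values express reduction in yeast growth under compound treatment, referenced to vehicle-treated cells.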

[12] = NCI Yeast Anticancer Drug Screen. Data for the mlh1 strain (AID 171);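 note: 0% = growth of vehicle-treated control cultures of the same strain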; conditions: S. cerevisiae mlh1 strain growth inhibition, hits give high values
Summary of the method: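 Steps: expose the defined-mutant yeast strain to compound; expose a parallel culture to vehicle; measure growth; express compound effect as inhibition relative to the vehicle culture.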

[13] = NCI Yeast Anticancer Drug Screen. Data for the sgs1 strain (AID 173);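 note: 0% = growth of vehicle-only control cultures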; conditions: S. cerevisiae sgs1 mutant, hits give high values
Summary of the method: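 Treat defined-mutant yeast with compound; measure growth; calculate inhibition relative to vehicle-treated cells.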

[14] = NCI Yeast Anticancer Drug Screen. Data for the mlh1 rad18 strain (AID 175); conditions: S. cerevisiae mlh1 rad18 strain growth inhibition, hits give high values
Summary of the method: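 Test agents were incubated with a yeast strain of defined genotype (DNA damage repair defect). Inhibition of growth was derived by comparison with vehicle-exposed cultures.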

[15] = NCI Yeast Anticancer Drug Screen. Data for the rad18 strain (AID 177); conditions: S. cerevisiae rad18 mutant growth inhibition, hits give high values
Summary of the method: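 A genetically defined yeast mutant impaired in DNA damage repair was treated with test compounds, then its growth was measured against cultures receiving vehicle alone.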

[16] = at 5.0 µM (retest, dose inferred, filed as 0.5)
[17] = at 50.0 µM (retest, dose inferred, filed as 5.0)

NC(N)=NS(=O)(=O)c1ccc(Nc2c3ccccc3nc3c(C(=O)NC(CO)(CO)CO)cccc23)cc1
growth inhibition ([1]; at 1.2 µM): 1%
growth inhibition ([1]; at 3.7 µM): 9%
growth inhibition ([1]; at 11.0 µM): 25%
growth inhibition ([1]; at 33.0 µM): 66%
growth inhibition ([1]; at 100.0 µM): 91% (active)
growth inhibition ([2]; at 1.2 µM): -1%
growth inhibition ([2]; at 3.7 µM): 0%
growth inhibition ([2]; at 11.0 µM): 0%
growth inhibition ([2]; at 33.0 µM): -1%
growth inhibition ([2]; at 100.0 µM): 2%
growth inhibition ([3]; at 1.2 µM): 1%
growth inhibition ([3]; at 3.7 µM): 5%
growth inhibition ([3]; at 11.0 µM): 15%
growth inhibition ([3]; at 33.0 µM): 44%
growth inhibition ([3]; at 100.0 µM): 85% (active)
growth inhibition ([4]; at 1.2 µM): 2%
growth inhibition ([4]; at 3.7 µM): -1%
growth inhibition ([4]; at 11.0 µM): -2%
growth inhibition ([4]; at 33.0 µM): 1%
growth inhibition ([4]; at 100.0 µM): 4%
growth inhibition ([5]; at 1.2 µM): 3%
growth inhibition ([5]; at 3.7 µM): 9%
growth inhibition [5, 16]: 6%
growth inhibition ([5]; at 11.0 µM): 27%
growth inhibition ([5]; at 33.0 µM): 64%
growth inhibition [5, 17]: 94% (active)
growth inhibition ([5]; at 50.0 µM): 70.8% (active)
growth inhibition ([5]; at 100.0 µM): 89% (active)
growth inhibition ([6]; at 1.2 µM): -1%
growth inhibition ([6]; at 3.7 µM): -1%
growth inhibition [6, 16]: 1%
growth inhibition ([6]; at 11.0 µM): 1%
growth inhibition ([6]; at 33.0 µM): 3%
growth inhibition [6, 17]: -13%
growth inhibition ([6]; at 50.0 µM): 8.65%
growth inhibition ([6]; at 100.0 µM): 13%
growth inhibition ([7]; at 1.2 µM): -1%
growth inhibition ([7]; at 3.7 µM): 3%
growth inhibition ([7]; at 11.0 µM): 3%
growth inhibition ([7]; at 33.0 µM): 3%
growth inhibition ([7]; at 100.0 µM): 10%
growth inhibition [8, 16]: 8%
growth inhibition [8, 17]: -3%
growth inhibition ([8]; at 50.0 µM): -20.5%
growth inhibition [9, 16]: 35%
growth inhibition [9, 17]: 3%
growth inhibition ([9]; at 50.0 µM): -9.45%
growth inhibition ([10]; at 1.2 µM): -1%
growth inhibition ([10]; at 3.7 µM): 2%
growth inhibition [10, 16]: -11%
growth inhibition ([10]; at 11.0 µM): 2%
growth inhibition ([10]; at 33.0 µM): 0%
growth inhibition [10, 17]: 15%
growth inhibition ([10]; at 50.0 µM): -5.3%
growth inhibition ([10]; at 100.0 µM): -2%
growth inhibition ([11]; at 1.2 µM): -1%
growth inhibition ([11]; at 3.7 µM): -2%
growth inhibition ([11]; at 11.0 µM): -1%
growth inhibition ([11]; at 33.0 µM): -1%
growth inhibition ([11]; at 100.0 µM): 4%
growth inhibition ([12]; at 1.2 µM): -1%
growth inhibition ([12]; at 3.7 µM): 0%
growth inhibition ([12]; at 11.0 µM): 0%
growth inhibition ([12]; at 33.0 µM): 0%
growth inhibition ([12]; at 100.0 µM): 5%
growth inhibition ([13]; at 1.2 µM): -1%
growth inhibition ([13]; at 3.7 µM): 1%
growth inhibition ([13]; at 11.0 µM): 2%
growth inhibition ([13]; at 33.0 µM): 2%
growth inhibition ([13]; at 100.0 µM): 8%
growth inhibition [14, 16]: 12%
growth inhibition [14, 17]: 12%
growth inhibition ([14]; at 50.0 µM): 15.7%
growth inhibition ([15]; at 1.2 µM): -3%
growth inhibition ([15]; at 3.7 µM): 0%
growth inhibition ([15]; at 11.0 µM): -1%
growth inhibition ([15]; at 33.0 µM): 2%
growth inhibition ([15]; at 100.0 µM): 9%

CC1(C2CC2)C(C#N)(C#N)C1(C#N)C#N
growth inhibition ([1]; at 1.2 µM): 2%
growth inhibition ([1]; at 3.7 µM): 10%
growth inhibition ([1]; at 11.0 µM): 22%
growth inhibition ([1]; at 33.0 µM): 45%
growth inhibition ([1]; at 100.0 µM): 78% (active)
growth inhibition ([2]; at 1.2 µM): -2%
growth inhibition ([2]; at 3.7 µM): -2%
growth inhibition ([2]; at 11.0 µM): 5%
growth inhibition ([2]; at 33.0 µM): 19%
growth inhibition ([2]; at 100.0 µM): 48%
growth inhibition ([3]; at 1.2 µM): -1%
growth inhibition ([3]; at 3.7 µM): 2%
growth inhibition ([3]; at 11.0 µM): 1%
growth inhibition ([3]; at 33.0 µM): 9%
growth inhibition ([3]; at 100.0 µM): 9%
growth inhibition ([4]; at 1.2 µM): -1%
growth inhibition ([4]; at 3.7 µM): -2%
growth inhibition ([4]; at 11.0 µM): 1%
growth inhibition ([4]; at 33.0 µM): 16%
growth inhibition ([4]; at 100.0 µM): 63%
growth inhibition ([5]; at 1.2 µM): -1%
growth inhibition ([5]; at 3.7 µM): 3%
growth inhibition [5, 16]: -106%
growth inhibition ([5]; at 11.0 µM): 25%
growth inhibition ([5]; at 33.0 µM): 66%
growth inhibition [5, 17]: 91% (active)
growth inhibition ([5]; at 50.0 µM): 38.1%
growth inhibition ([5]; at 100.0 µM): 91% (active)
growth inhibition ([6]; at 1.2 µM): 4%
growth inhibition ([6]; at 3.7 µM): 2%
growth inhibition [6, 16]: -39%
growth inhibition ([6]; at 11.0 µM): 33%
growth inhibition ([6]; at 33.0 µM): 36%
growth inhibition [6, 17]: 57%
growth inhibition ([6]; at 50.0 µM): 41.9%
growth inhibition ([6]; at 100.0 µM): 84% (active)
growth inhibition ([7]; at 1.2 µM): 4%
growth inhibition ([7]; at 3.7 µM): 7%
growth inhibition ([7]; at 11.0 µM): 16%
growth inhibition ([7]; at 33.0 µM): 29%
growth inhibition ([7]; at 100.0 µM): 66%
growth inhibition [8, 16]: -48%
growth inhibition [8, 17]: 70% (active)
growth inhibition ([8]; at 50.0 µM): 51%
growth inhibition [9, 16]: -50%
growth inhibition [9, 17]: 7%
growth inhibition ([9]; at 50.0 µM): 16.3%
growth inhibition ([10]; at 1.2 µM): -7%
growth inhibition ([10]; at 3.7 µM): -2%
growth inhibition [10, 16]: -57%
growth inhibition ([10]; at 11.0 µM): 19%
growth inhibition ([10]; at 33.0 µM): 49%
growth inhibition [10, 17]: 81% (active)
growth inhibition ([10]; at 50.0 µM): 39.8%
growth inhibition ([10]; at 100.0 µM): 84% (active)
growth inhibition ([11]; at 1.2 µM): -1%
growth inhibition ([11]; at 3.7 µM): -2%
growth inhibition ([11]; at 11.0 µM): -1%
growth inhibition ([11]; at 33.0 µM): 15%
growth inhibition ([11]; at 100.0 µM): 69%
growth inhibition ([12]; at 1.2 µM): 4%
growth inhibition ([12]; at 3.7 µM): -9%
growth inhibition ([12]; at 11.0 µM): 9%
growth inhibition ([12]; at 33.0 µM): 31%
growth inhibition ([12]; at 100.0 µM): 84% (active)
growth inhibition ([13]; at 1.2 µM): -1%
growth inhibition ([13]; at 3.7 µM): 6%
growth inhibition ([13]; at 11.0 µM): 23%
growth inhibition ([13]; at 33.0 µM): 60%
growth inhibition ([13]; at 100.0 µM): 94% (active)
growth inhibition [14, 16]: -96%
growth inhibition [14, 17]: 89% (active)
growth inhibition ([14]; at 50.0 µM): 70.9% (active)
growth inhibition ([15]; at 1.2 µM): 4%
growth inhibition ([15]; at 3.7 µM): 9%
growth inhibition ([15]; at 11.0 µM): 22%
growth inhibition ([15]; at 33.0 µM): 53%
growth inhibition ([15]; at 100.0 µM): 87% (active)
